These results are taken from ChEMBL document CHEMBL2218924, “A broad activity screen in support of a chemogenomic map for kinase signalling research and drug discovery” (Biochem J, 2013).

In assay [1] the target is MAP kinase-activated protein kinase 2 (Homo sapiens) (UniProt P49137). The note with it: at 10 µM.
Assay [2] deals with MAP kinase-activated protein kinase 3 (Homo sapiens) (UniProt Q16644). The note with it: at 10 µM.
Assay [3] has as its target Serine/threonine-protein kinase MARK1 (Homo sapiens) (UniProt Q9P0L2). The following applies: at 1 µM.
Assay [4] shares this target. The note with it: at 10 µM.
The target of assay [5] is Dual specificity mitogen-activated protein kinase kinase 1 (Homo sapiens) (UniProt Q02750). The following applies: at 1 µM.
Chain of Dual specificity mitogen-activated protein kinase kinase 1 (Homo sapiens) (Q02750 whole entry): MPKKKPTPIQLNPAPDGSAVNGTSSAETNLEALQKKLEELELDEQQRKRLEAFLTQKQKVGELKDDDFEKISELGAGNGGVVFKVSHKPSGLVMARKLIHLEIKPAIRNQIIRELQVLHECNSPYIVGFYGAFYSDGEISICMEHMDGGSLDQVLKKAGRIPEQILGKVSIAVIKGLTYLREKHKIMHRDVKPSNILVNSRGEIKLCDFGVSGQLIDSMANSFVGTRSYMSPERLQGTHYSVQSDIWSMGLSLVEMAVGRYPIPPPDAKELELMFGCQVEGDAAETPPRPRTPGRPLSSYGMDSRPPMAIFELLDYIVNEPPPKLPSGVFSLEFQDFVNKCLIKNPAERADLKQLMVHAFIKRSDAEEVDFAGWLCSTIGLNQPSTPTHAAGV
For assay [6] the target is unchanged. The note with it: at 10 µM.
Assay [7] addresses Maternal embryonic leucine zipper kinase (Homo sapiens) (UniProt Q14680). The following applies: at 1 µM.
For assay [8] the target is unchanged. The note with it: at 10 µM.
Assay [9] concerns the target Misshapen-like kinase 1 (Homo sapiens) (UniProt Q8N4C8). The note with it: at 1 µM.
The target is the same in assay [10]. The following applies: at 10 µM.
The target in assay [11] is T1, Dual specificity mitogen-activated protein kinase kinase 6 (Homo sapiens) (UniProt P52564).
T1 sequence (whole entry): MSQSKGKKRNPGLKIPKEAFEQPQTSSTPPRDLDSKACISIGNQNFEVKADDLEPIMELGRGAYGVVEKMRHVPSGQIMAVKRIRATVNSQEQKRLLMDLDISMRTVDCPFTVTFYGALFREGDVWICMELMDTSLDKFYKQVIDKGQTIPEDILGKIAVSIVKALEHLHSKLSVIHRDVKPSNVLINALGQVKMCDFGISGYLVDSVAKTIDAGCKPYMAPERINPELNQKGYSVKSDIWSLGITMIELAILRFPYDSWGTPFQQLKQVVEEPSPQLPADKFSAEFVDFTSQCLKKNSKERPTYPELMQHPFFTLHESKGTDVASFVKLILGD
The following applies: at 1 µM.

Assay [12] deals with T1, Dual specificity mitogen-activated protein kinase kinase 6 (Homo sapiens). The following applies: at 10 µM.
Assay [13] addresses T2, Dual specificity mitogen-activated protein kinase kinase 7 (Homo sapiens) (UniProt O14733).
T2 sequence (whole entry): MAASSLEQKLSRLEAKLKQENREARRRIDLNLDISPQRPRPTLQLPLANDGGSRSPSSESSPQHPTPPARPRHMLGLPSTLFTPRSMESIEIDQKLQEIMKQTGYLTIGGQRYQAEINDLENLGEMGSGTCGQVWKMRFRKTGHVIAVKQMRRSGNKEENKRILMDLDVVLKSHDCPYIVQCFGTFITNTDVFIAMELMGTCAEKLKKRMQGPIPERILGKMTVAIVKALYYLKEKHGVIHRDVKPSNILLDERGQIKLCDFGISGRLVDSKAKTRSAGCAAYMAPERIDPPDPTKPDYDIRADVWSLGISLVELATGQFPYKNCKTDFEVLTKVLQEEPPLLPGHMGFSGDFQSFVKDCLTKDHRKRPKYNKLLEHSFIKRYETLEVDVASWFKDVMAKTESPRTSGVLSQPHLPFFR
The note with it: at 1 µM.

The target in assay [14] is T2, Dual specificity mitogen-activated protein kinase kinase 7 (Homo sapiens). The note with it: at 10 µM.
In assay [15] the target is Myosin light chain kinase, smooth muscle (Homo sapiens) (UniProt Q15746). The following applies: at 1 µM.
Chain of Myosin light chain kinase, smooth muscle (Homo sapiens) (Q15746 whole entry): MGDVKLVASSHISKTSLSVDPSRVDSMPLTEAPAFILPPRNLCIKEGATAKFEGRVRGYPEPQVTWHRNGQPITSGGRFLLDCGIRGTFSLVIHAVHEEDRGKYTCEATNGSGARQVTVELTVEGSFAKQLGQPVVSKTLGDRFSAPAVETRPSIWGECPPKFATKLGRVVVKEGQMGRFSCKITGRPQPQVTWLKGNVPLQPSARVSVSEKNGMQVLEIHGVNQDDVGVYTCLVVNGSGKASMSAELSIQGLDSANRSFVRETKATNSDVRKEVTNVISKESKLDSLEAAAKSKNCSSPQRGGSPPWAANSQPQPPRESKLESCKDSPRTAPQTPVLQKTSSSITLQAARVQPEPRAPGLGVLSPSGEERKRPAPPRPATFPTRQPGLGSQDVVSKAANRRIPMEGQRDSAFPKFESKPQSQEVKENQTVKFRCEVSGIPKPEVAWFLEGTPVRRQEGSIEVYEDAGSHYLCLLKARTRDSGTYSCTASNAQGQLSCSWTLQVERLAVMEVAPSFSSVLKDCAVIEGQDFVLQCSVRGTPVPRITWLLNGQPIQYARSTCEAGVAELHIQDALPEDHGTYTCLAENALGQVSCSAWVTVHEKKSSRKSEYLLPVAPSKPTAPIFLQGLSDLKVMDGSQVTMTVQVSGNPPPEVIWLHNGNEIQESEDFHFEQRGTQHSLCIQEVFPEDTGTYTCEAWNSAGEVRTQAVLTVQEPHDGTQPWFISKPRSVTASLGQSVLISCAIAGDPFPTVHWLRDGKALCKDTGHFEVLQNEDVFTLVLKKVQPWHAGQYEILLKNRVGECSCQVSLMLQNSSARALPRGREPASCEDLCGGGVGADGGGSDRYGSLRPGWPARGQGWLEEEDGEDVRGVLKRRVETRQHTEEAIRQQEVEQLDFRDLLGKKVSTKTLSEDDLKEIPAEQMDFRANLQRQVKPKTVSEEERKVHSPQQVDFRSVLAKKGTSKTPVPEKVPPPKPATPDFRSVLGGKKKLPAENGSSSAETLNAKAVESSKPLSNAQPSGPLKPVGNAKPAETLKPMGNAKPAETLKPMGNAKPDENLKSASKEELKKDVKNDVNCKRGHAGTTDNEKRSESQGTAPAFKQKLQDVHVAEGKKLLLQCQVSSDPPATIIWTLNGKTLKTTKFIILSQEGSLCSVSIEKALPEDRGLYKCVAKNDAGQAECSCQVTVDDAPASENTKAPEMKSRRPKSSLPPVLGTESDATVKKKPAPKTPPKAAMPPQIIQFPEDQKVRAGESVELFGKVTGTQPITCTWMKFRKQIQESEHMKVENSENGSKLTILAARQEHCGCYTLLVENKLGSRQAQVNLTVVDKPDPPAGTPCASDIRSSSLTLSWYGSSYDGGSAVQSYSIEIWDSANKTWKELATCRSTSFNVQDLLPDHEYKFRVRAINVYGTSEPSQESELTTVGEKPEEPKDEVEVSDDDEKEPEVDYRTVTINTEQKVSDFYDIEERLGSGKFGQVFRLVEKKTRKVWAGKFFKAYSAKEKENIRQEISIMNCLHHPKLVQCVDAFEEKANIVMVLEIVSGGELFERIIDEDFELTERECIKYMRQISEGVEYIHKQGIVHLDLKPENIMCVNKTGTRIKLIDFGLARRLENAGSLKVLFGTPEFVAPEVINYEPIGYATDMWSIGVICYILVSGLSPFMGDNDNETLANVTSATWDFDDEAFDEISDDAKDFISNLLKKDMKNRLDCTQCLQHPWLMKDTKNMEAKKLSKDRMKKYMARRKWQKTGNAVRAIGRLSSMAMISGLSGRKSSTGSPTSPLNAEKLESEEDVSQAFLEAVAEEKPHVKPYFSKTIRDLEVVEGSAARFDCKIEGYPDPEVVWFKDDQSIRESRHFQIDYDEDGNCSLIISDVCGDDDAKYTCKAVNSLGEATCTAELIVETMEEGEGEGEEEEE
Assay [16] shares this target. The following applies: at 10 µM.
For assay [17], the target named is Mitogen-activated protein kinase kinase kinase 9 (Homo sapiens) (UniProt P80192). The following applies: at 1 µM.
Chain of Mitogen-activated protein kinase kinase kinase 9 (Homo sapiens) (P80192 whole entry, looked up): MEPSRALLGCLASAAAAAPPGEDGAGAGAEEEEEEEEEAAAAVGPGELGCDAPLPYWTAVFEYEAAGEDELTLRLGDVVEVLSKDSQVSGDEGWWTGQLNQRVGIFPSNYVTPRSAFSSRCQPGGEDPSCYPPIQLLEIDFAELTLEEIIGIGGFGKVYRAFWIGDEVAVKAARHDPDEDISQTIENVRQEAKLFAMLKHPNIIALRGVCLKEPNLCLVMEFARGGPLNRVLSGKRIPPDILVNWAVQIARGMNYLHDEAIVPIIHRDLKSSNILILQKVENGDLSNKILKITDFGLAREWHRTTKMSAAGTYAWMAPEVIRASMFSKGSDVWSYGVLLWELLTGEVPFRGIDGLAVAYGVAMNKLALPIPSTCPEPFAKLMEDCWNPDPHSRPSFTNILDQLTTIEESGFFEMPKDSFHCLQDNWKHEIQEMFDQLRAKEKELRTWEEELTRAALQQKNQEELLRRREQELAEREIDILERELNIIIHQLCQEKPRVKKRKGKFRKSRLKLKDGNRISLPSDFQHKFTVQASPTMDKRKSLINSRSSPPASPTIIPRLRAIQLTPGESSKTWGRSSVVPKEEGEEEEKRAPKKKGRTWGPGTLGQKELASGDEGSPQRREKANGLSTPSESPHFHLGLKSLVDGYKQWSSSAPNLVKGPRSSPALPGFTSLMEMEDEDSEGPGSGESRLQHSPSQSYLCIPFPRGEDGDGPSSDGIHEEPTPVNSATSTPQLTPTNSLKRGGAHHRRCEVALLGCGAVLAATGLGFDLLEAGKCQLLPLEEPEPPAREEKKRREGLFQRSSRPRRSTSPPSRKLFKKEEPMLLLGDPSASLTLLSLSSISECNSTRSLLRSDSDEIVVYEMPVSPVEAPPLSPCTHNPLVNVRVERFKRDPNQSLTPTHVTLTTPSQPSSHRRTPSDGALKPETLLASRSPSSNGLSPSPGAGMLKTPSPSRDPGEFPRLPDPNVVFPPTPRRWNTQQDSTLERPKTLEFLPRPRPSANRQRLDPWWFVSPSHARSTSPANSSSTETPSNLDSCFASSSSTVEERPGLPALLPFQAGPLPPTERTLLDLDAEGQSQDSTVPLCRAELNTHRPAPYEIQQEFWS
The target is the same in assay [18]. The note with it: at 10 µM.
Assay [19] has as its target Serine/threonine-protein kinase MRCK alpha (Homo sapiens) (UniProt Q5VT25). The note with it: at 1 µM.
Assay [20] shares this target. The note with it: at 10 µM.

Chain of Maternal embryonic leucine zipper kinase (Homo sapiens) (Q14680 whole entry, looked up): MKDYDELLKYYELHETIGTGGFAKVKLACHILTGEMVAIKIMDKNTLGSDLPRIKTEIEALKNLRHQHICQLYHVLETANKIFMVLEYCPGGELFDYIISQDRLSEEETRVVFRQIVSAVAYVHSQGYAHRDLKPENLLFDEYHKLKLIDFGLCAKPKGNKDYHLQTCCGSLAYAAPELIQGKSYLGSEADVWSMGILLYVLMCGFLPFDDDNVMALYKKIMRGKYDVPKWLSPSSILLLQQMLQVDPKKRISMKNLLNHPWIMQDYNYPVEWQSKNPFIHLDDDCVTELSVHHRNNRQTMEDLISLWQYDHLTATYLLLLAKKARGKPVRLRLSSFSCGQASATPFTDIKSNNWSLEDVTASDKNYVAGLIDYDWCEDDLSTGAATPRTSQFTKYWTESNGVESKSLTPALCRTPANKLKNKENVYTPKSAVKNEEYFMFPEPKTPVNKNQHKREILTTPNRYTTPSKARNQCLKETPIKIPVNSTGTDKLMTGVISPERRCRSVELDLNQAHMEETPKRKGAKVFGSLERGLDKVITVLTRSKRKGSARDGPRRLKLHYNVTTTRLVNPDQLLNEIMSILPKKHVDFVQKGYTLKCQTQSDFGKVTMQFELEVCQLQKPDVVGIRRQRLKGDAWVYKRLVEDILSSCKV
Chain of MAP kinase-activated protein kinase 3 (Homo sapiens) (Q16644 whole entry, looked up): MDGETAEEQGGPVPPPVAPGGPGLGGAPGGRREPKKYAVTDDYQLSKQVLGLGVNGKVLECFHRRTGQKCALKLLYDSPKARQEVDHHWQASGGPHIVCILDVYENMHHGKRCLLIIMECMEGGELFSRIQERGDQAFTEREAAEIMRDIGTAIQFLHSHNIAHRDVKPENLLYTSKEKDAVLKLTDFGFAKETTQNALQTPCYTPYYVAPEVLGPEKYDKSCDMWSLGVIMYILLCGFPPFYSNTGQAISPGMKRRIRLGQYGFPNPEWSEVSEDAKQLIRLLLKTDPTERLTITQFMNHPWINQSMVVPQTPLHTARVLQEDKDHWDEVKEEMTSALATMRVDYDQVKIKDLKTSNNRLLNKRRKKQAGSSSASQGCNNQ
Chain of MAP kinase-activated protein kinase 2 (Homo sapiens) (P49137 whole entry, looked up): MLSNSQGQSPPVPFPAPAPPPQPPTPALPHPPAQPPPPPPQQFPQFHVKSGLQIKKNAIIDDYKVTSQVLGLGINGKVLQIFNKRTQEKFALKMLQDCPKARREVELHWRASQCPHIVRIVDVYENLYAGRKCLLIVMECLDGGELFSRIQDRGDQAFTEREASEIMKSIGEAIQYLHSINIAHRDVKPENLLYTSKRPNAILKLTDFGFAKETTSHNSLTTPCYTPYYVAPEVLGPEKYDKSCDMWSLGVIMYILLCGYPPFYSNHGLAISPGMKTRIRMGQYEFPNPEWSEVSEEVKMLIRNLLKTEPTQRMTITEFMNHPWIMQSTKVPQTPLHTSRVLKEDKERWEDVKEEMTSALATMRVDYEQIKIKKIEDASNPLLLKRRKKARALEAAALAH

Consider `O=c1c2ccccc2[nH]c(=S)n1CCN1CCC(=C(c2ccc(F)cc2)c2ccc(F)cc2)CC1`, for which the residual activity in assay [1] was found to be 89%; in assay [2] it was 86%; in assay [3], 100%; in [4], 87%; in [5], 98%; in assay [6] it was 92%. For the same compound, the residual activity was 86% in assay [7]; 86% in assay [8]; 88% in [9]; 65% in assay [10]; 107% in [11]; 93% in assay [12]. Further, the residual activity stood at 82% in [13]; 90% in assay [14]; 73% in assay [15]; 86% in [16]; 92% in [17]; 101% in assay [18]. Further, the residual activity in [19] was determined as 107%; in assay [20], 103%.

Regarding `CC#CC(=O)Nc1cc2c(Nc3ccc(F)c(Cl)c3)ncnc2cn1`, the residual activity in assay [1] was determined as 92%; in assay [2], 96%; in assay [3], 87%; in assay [4] it was 83%; in assay [5], 111%; in assay [6], 103%. For the same compound, the residual activity in [7] was 76%; in [8], 99%; in assay [9], 96%; in [10], 91%; in assay [11] it was 77%; in assay [12], 140%. Moreover, the residual activity came to 97% in [13]; 90% in assay [14]; 73% in assay [15]; 110% in assay [16]; 98% in assay [17]; 100% in [18]. In addition, the residual activity in [19] was 98%; in assay [20], 87%.

`Nc1nc(Nc2ccc(S(N)(=O)=O)cc2)nn1C(=S)Nc1c(F)cccc1F`: the residual activity in assay [1] was 9%; in assay [2], 41%; in assay [3] it was -1%; in [4], 0%; in assay [5], 16%; in assay [6], 6%. For the same compound, the residual activity in assay [7] was 17%; in [8], 24%; in assay [9] it was 18%; in assay [10] it was 2%; in assay [11], 26%; in assay [12], 20%. Moreover, the residual activity in assay [13] is 65%; in assay [14] it was 16%; in [15], 79%; in assay [16], 29%; in assay [17] it was -1%; in assay [18], -1%. In addition, the residual activity in assay [19] was determined as 28%; in assay [20] it was 24%.

On to `CO[C@H]1[C@@H](OC)C[C@H](C)[C@@H](OC)C2=CC(=O)C=C(NC(=O)/C(C)=C/C=C/[C@H](OC)[C@@H](OC(N)=O)/C(C)=C/[C@@H]1C)C2=O`, for which the residual activity in assay [1] amounted to 85%; in assay [2] it was 81%; in [3], 92%; in [4], 82%; in assay [5] it was 102%; in assay [6] it was 95%. For the same compound, the residual activity in assay [7] turned out to be 60%; in assay [8], 63%; in assay [9] it was 95%; in assay [10], 92%; in assay [11] it was 72%; in assay [12], 99%. Moreover, the residual activity in assay [13] is 92%; in assay [14], 88%; in assay [15] it was 98%; in assay [16], 90%; in assay [17], 92%; in [18], 99%. Further, the residual activity stood at 114% in assay [19] and 92% in assay [20].

As to `O=C1NC(=O)c2cc(Nc3ccc(F)cc3)c(Nc3ccc(F)cc3)cc21`, the residual activity in assay [1] was 93%; in assay [2], 69%; in assay [3], 82%; in [4] it was 75%; in assay [5] it was 109%; in assay [6], 122%. The residual activity in [7] is 89%; in [8], 76%; in assay [9], 83%; in assay [10], 71%; in assay [11], 72%; in assay [12], 58%. Also, the residual activity in assay [13] turned out to be 98%; in [14], 97%; in [15], 55%; in assay [16] it was 70%; in assay [17], 86%; in assay [18] it was 75%. In addition, the results for the residual activity in [19] and in assay [20] were 100% and 111%, respectively.

On to `CC(C)n1cnc2/c(=N/c3cccc(Cl)c3)nc(NCCO)[nH]c21`, for which the residual activity amounted to 92% in assay [1]; 116% in assay [2]; 50% in [3]; 26% in assay [4]; 81% in assay [5]; 91% in [6]. The residual activity in [7] stood at 56%; in assay [8], 16%; in assay [9] it was 98%; in assay [10], 69%; in assay [11], 73%; in [12], 49%. Moreover, the residual activity in assay [13] is 80%; in [14], 93%; in [15], 90%; in [16], 30%; in assay [17] it was 11%; in assay [18], 1%. Moreover, the residual activity in assay [19] amounted to 108%; in assay [20] it was 98%.

Regarding `O=C(Nc1cccc(Nc2cc(Nc3cccc(C(F)(F)F)c3)ncn2)c1)C1CC1`, the residual activity in assay [1] came to 71%; in [2], 91%; in assay [3] it was 83%; in [4], 79%; in [5] it was 78%; in assay [6], 88%. Moreover, the residual activity in assay [7] was found to be 89%; in assay [8] it was 89%; in [9] it was 105%; in assay [10], 97%; in [11] it was 76%; in assay [12] it was 66%. Besides, the residual activity came to 104% in assay [13]; 106% in assay [14]; 75% in assay [15]; 81% in assay [16]; 79% in [17]; 36% in [18]. In addition, the figures for the residual activity in assay [19] and in [20] were 92% and 115%, respectively.
